Measured values from PubChem BioAssay AID1159580 (chemical genetic matrix, 2015).
The whole screen tested about 5,500 compounds, of which about 2,000 (36%) were called active. Another 18% or so got no clear call; they are omitted. Rule as the data show it: active = normalized growth mostly below about 0.91 (no sharp cut-off); inconclusive = no clear call, values can overlap the other calls; inactive = mostly above about 0.92. The list shows a part of the results.

Assay: chemical genetic growth profiling, strain panel (AID 1159580);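 also: tested at 20 µM; growth read once vehicle control cultures reached saturation at 30 °C; 1 = growth at the plate median or of vehicle wells; lower values mean less growth of the strain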
Settings: S. cerevisiae deletion strains, growth OD

Measured: normalized growth

O=C(O)CCC(=O)C(=O)O
inactive: locus YAL013W, strain DEP1, hits give low values 1.01 | locus YBR021W, strain FUR4, hits give low values 1.01 | locus YBR229C, strain ROT2, hits give low values 1.01 | locus YCL029C, strain bik1, hits give low values 1.03 | locus YDL035C, strain GPR1, hits give low values 1.03 | locus YDL074C, strain BRE1, hits give low values 1.05 | locus YDL101C, strain DUN1, hits give low values 1.02 | locus YDL185W, strain tfp1, hits give low values 1.03 | locus YDL192W, strain arf1, hits give low values 1.05 | locus YDR101C, strain arx1, hits give low values 1.05 | locus YDR162C, strain NBP2, hits give low values 1.02 | locus YDR318W, strain mcm21, hits give low values 1.01 | locus YDR388W, hits give low values 1.02 | locus YDR502C, strain sam2, hits give low values 1.03 | locus YEL061C, strain CIN8, hits give low values 1.01 | locus YER110C, hits give low values 1.03 | locus YER155C, strain BEM2, hits give low values 1 | locus YER167W, strain BCK2, hits give low values 1.01 | locus YGL078C, strain dbp3, hits give low values 1.02 | locus YGL086W, strain mad1, hits give low values 1 | locus YGL248W, strain PDE1, hits give low values 1.01 | locus YGR135W, strain pre9, hits give low values 0.987 | locus YGR229C, strain SMI1, hits give low values 1.03 | locus YGR252W, strain gcn5, hits give low values 0.942 | locus YHR030C, strain SLT2, hits give low values 1.01 | locus YHR079C, strain IRE1 (second series), hits give low values 1.03 | locus YHR094C, strain hxt1, hits give low values 1.01 | locus YHR129C, strain ARP1, hits give low values 1.02 | locus YHR200W, strain rpn10, hits give low values 1 | locus YIL066C, strain RNR3, hits give low values 1.01 | locus YIL073C, strain SPO22, hits give low values 1.07 | locus YIL125W, strain kgd1, hits give low values 1.02 | locus YIR030C, strain dcg1, hits give low values 1.03 | locus YJL095W, strain BCK1, hits give low values 1.02 | locus YJL134W, strain LCB3, hits give low values 1 | locus YJL168C, strain set2, hits give low values 1.01 | locus YJL187C, strain SWE1 (second series), hits give low values 1.02 | locus YJR043C, strain POL32, hits give low values 1.01 | locus YJR075W, strain HOC1, hits give low values 1 | locus YKL009W, strain mrt4, hits give low values 1.05 | locus YKL068W, hits give low values 1.01 | locus YKL085W, strain MDH1 (second series), hits give low values 1.01 | locus YKL085W, strain MDH1, hits give low values 1.01 | locus YKL190W, strain CNB1, hits give low values 1.01 | locus YKR001C, strain vps1, hits give low values 1.05 | locus YLR039C, strain RIC1, hits give low values 1.05 | locus YLR058C, strain SHM2, hits give low values 1.01 | locus YLR102C, strain apc9, hits give low values 1.01 | locus YLR262C, strain YPT6, hits give low values 1.05 | locus YLR268W, strain sec22, hits give low values 1.03 | locus YLR330W, strain CHS5, hits give low values 1.01 | locus YLR342W, strain FKS1 (second series), hits give low values 1.01 | locus YLR371W, strain rom2, hits give low values 1.01 | locus YLR418C, strain cdc73, hits give low values 1.02 | locus YML016C, strain PPZ1, hits give low values 1.01 | locus YML032C, strain rad52, hits give low values 0.995 | locus YML124C, strain tub3, hits give low values 1.02 | locus YMR078C, strain ctf18, hits give low values 1.03 | locus YMR223W, strain ubp8, hits give low values 1 | locus YMR307W, strain GAS1, hits give low values 1.05 | locus YNL067W, strain RPL9B, hits give low values 1.01 | locus YNL128W, strain TEP1, hits give low values 1.04 | locus YNL233W, strain BNI4, hits give low values 1.01 | locus YNL250W, strain rad50, hits give low values 1.03 | locus YNL271C, strain bni1, hits give low values 1.04 | locus YNL298W, strain CLA4, hits give low values 1.01 | locus YNL307C, strain MCK1, hits give low values 1.04 | locus YNR052C, strain pop2, hits give low values 1.02 | locus YOL012C, strain htz1 0.918 | locus YOL147C, strain pex11, hits give low values 1.02 | locus YOR061W, strain CKA2, hits give low values 1.01 | locus YOR069W, strain VPS5, hits give low values 1 | locus YOR136W, strain idh2, hits give low values 1.02 | locus YOR144C, strain elg1, hits give low values 1.02 | locus YOR184W, strain ser1, hits give low values 1.02 | locus YOR316C, strain cot1, hits give low values 1.02 | locus YPR119W, strain clb2, hits give low values 1.02 | locus YPR141C, strain kar3, hits give low values 1.02 | locus YPR163C, strain tif3, hits give low values 1.03 | locus YPR167C, strain met16, hits give low values 1.05 | strain wtn01, hits give low values 1.02
